Screens deposited in PubChem by The Scripps Research Institute Molecular Screening Center.
eLon inh – inhibits E. coli Lon protease | purified E. coli Lon protease, fluorescence polarization | inhibition, % at 7.94 µM | actives 0.42% (n = 360,000) | AID 602123; in the data active = inhibition above about 13%, passing the limit was not always enough;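 also: 0% = enzyme with probe and DMSO and 100% = no enzyme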
Rin1-Abl PPI inh – human Rin1-Abl interaction inhibition; P00519+Q13671; TR-FRET Rin1/Abl binding, biochemical; inhibition, % at 7.35 µM; actives 0.4% (n = 360,000); in the data active = inhibition above about 5%, passing the limit was not always enough
PAFAH2 FP inh – PAFAH2 (human) inhibition; Q99487; recombinant PAFAH2, FP-rhodamine activity probe, fluorescence polarization; inhibition, % at 3.39 µM; actives 0.99% (n = 340,000);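 active = inhibition above the mean over all tested compounds plus 3 SD, cut at about 30% in these data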;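 also: inhibitors block probe labeling of enzyme so polarization drops; 0% = enzyme with DMSO and 100% = wells lacking PAFAH2 protein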
pPAFAH FP inh – pPAFAH (human) enzyme inhibition | inhibition, % at 3.39 µM | Q13093 | recombinant pPAFAH, FP-rhodamine probe fluorescence polarization | actives 1.5% (n = 330,000);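 active = inhibition above the mean inhibition across the screen plus 3 SD, cut at about 25% in these data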;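 also: inhibitors block binding of the rhodamine activity-based probe so polarization drops; 0% = enzyme with DMSO and 100% = wells lacking pPAFAH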
Target sequence (Q13093 whole entry, looked up): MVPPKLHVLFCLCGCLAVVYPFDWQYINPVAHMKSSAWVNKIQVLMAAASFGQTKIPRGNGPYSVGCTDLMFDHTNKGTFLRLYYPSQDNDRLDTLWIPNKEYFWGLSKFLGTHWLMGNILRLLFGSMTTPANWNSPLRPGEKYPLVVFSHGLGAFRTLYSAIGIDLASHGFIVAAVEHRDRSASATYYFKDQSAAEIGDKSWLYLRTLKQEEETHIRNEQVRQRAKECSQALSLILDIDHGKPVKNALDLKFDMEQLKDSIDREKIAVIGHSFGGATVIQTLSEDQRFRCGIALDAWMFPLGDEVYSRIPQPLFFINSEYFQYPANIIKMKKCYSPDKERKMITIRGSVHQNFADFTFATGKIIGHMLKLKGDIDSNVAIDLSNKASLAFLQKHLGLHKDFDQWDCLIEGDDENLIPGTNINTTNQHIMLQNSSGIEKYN
PAFAH1B3 FP inh – inhibitors of human PAFAH1B3; recombinant PAFAH1B3, FP-rhodamine probe, fluorescence polarization; inhibition, % at 3.39 µM; actives 0.28% (n = 340,000); AID 492972;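 active = inhibition above the screen-wide average of all tested compounds plus 3 SD, cut at about 25% in these data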;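 also: 0% = enzyme with DMSO only and 100% = wells lacking PAFAH1B3 protein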
PAFAH1B2 inh – blocks human PAF acetylhydrolase 1b catalytic subunit 2; P68402; recombinant PAFAH1B2, FP-rhodamine activity probe, fluorescence polarization; inhibition, % at 3.39 µM; actives 1.2% (n = 340,000);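 active = inhibition above the mean of all tested compounds plus 3 SD, cut at about 24% in these data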;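 also: 0% = enzyme with DMSO and 100% = wells lacking PAFAH1B2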
Rin1-Abl confirm – confirmation of inhibitors of human Rin1-Abl interaction; shares compounds with Rin1-Abl PPI inh; inhibition, % at 7.35 µM; TR-FRET Rin1-Abl binding, purified proteins; actives 49% (n = 1,300)
GFP quench – quenches GFP fluorescence, counter-screen for Rin1-Abl inhibitors; AID 602125; inhibition, % at 6.75 µM; shares compounds with Rin1-Abl PPI inh; actives 8.5% (n = 1,300); inhibitors/quenchers counterscreen;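 also: ABL1-eGFP fusion protein alone without its partner RIN1-SBP; 0% = protein with vehicle and 100% = wells lacking protein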
GFP quench DR – counter-screen for Rin1-Abl inhibitors: GFP quenchers, dose response; AID 602182; 230 tested, under 10 active; GFP fluorescence interference/quenching counterscreen; IC50, µM; shares compounds with Rin1-Abl PPI inh; call rule not given here;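 also: ABL1-eGFP fusion protein alone without its RIN1 binding partner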
An asterisk follows results filed as active; . = not tested or not shown. Shown are actives, neighbours in structure and some others; about 3.1% of the full set was active somewhere. Rule as the data show it, unless noted: active = inhibition above about 6.5%; inactive = the rest.

SMILES	eLon inh	Rin1-Abl PPI inh	PAFAH2 FP inh	pPAFAH FP inh	PAFAH1B3 FP inh	PAFAH1B2 inh	Rin1-Abl confirm	GFP quench	others
O=C(Nc1ccccc1Cl)c1ccc2ccccc2c1	-1	7.6*	-4	1	2	0	-3	0
CCOc1ccc(CN(C)C(=O)c2ccc(NC(=O)CC3SC(N4CCCC4)=NC3=O)cc2)cc1 (configuration not stated)	3	10*	2	4	6	-1	5	-2
Cn1c(-c2ccc([N+](=O)[O-])cc2)nc2ccccc21	5	-1	0	4	5	3	.	.
COc1ccc(C(=O)COC(=O)/C=C/c2ccccc2)cc1	6	5	-2	5	2	1	.	.
COc1ccc(C(C(=O)NC2CCCCC2)N(C(=O)c2snc(C(N)=O)c2N)c2ccc(OC)cc2OC)cc1 (configuration not stated)	-7	18*	-2	8	-1	0	15*	0
Cc1ccc(Oc2nnc(-c3cccs3)c3ccccc23)cc1C	-5	6.0*	3	1	8	4	2	0
O=C1CC=Nc2ccc([N+](=O)[O-])cc21	-1	15*	.	.	.	.	-2	-1
CCOC(=O)C1(C)CCCCCN1C(=O)c1ccc(OC)cc1 (configuration not stated)	3	-1	.	.	.	.	.	.
CC1=C(C(=O)OC(C)C)C(c2coc3ccccc3c2=O)C2=C(CCCC2=O)N1 (configuration not stated)	3	-2	-5	4	6	2	.	.
COc1cc(NS(=O)(=O)c2ccc(C)cc2)c2ncccc2c1	1	-1	9	7	7	6	.	.
COC1=CC(=O)c2c(ccc3ncnc(N)c23)C1=O	8	17*	48*	.	69*	22	31*	3	GFP quench DR=>67
COc1ccccc1NCC(=O)Nc1cc(S(=O)(=O)N2CCOCC2)ccc1N1CCOCC1	12	9.2*	6	7	1	-4	8.2*	2
C[n+]1cccc(/C=N/NC(=O)CC23CC4CC(CC(C4)C2)C3)c1	14	0	-4	3	13	3	.	.
COc1cccc(C(=O)c2ncc(C(F)(F)F)cc2Cl)c1	-3	13*	-1	-3	2	2	-3	0
Nc1cc2nsnc2cc1Br	5	10*	56*	4	59*	43*	26*	9.5*
CN(C)S(=O)(=O)c1cccc(C(=O)Nc2cc(S(=O)(=O)N3CCOCC3)ccc2N2CCCC2)c1	-8	0	-9	.	1	0	.	.
O=C(OCCO)c1c(C2=CCCCC2)oc2c1C(OCCO)CCC2 (configuration not stated)	2	.	.	.	.	.	.	.
O=C(CCNC(=O)c1ccco1)NCc1ccc(C(=O)O)cc1	-1	-1	4	0	6	6	.	.
CC(OC(=O)c1cc2ccccc2cc1O)C(=O)Nc1ccc(S(N)(=O)=O)cc1 (configuration not stated)	-9	-5	-4	-2	-7	-4	.	.
CC1(C(=O)Nc2ccccc2)Cc2c(-c3cccc(C(N)=O)c3)ccnc2O1 (configuration not stated)	-2	14*	.	.	.	.	15*	-1
CCCCn1c(NS(=O)(=O)c2ccc(C)cc2)c(S(=O)(=O)c2ccccc2)c2nc3ccccc3nc21	-8	9.6*	49*	4	72*	34*	-3	-1
CN(C(=O)c1ccc(NC(=O)Cc2cccc(NC(=O)C3CCN(C(=O)C4CCCCC4)CC3)c2)cc1)C1CC1	-6	14*	-1	.	-4	-2	26*	-1	GFP quench DR=>67
